Data: PubChem BioAssay AID651568 (National Center for Advancing Translational Sciences (NCATS), 2012)
The campaign covered roughly 1,200 compounds. About 55 (5%) were called active. A call without a number means that no potency is given here. Inconclusive results (about 15%) are left out. Calls come from the whole dose curve; as a rule, active = well fitted inhibition curve with a large enough effect; inconclusive = small, poorly fitted or top-dose-only effect; inactive = no such curve, though single readings can be large or run the other way. The sample as a whole holds a higher share of actives than the screen did.

assay: qHTS Assay to Find Inhibitors of Chronic Active B-Cell Receptor Signaling: Hit Validation in Renilla Reporter Assay; settings: TMD8 IkB-Renilla luciferase reporter, NF-kB signaling; series mostly up to 57.5 µM; note: nearly all actives have a fitted effect of over 70% in size
From the text: Diffuse large B-cell lymphoma (DLBCL) is the most common category of non-Hodgkin lymphoma, with ~20,000 new cases per year in the United States. DLBCL should be regarded as a collection of different neoplasms. Microarray gene expression analysis has defined two principal types of DLBCL, named for their similarity to normal B cell stages or activation states: a germinal center B-cell (GCB) type, and an activated B-cell (ABC) type. In ABC-DLBCL, a constitutive high-level activity of the NF-kappaB family of transcription factors has been observed (1) and NF-kappaB target genes are more highly expressed in ABC primary tumors than in GCB tumors. Functional studies have shown a constitutive high-level activity of the IkappaB (inhibitor of kappa-B) kinase (IKK) complex. […] Further analysis of DLBCL primary tumors for NF-kappaB target gene expression imply that although CARD11 is required for constitutive IKK activity in all ABC-DLBCL lines, mutations in CARD11 may be the root cause of IKK activation only in lines or tumors with such mutations. In other words, CARD11 mutations may explain NF-kappaB activation in only 10% of ABC-DLBCL cases. […] This process has been termed 'chronic active BCR signaling' (CABS). The goal of this screen is to find small-molecule inhibitors of the CABS pathway found in ABC-DLBCL lines using a cell-based assay that measures IkappaBalpa stability, which has already been extensively validated in the OCI-Ly3 line (PubChem AID:445; REF: 4). […] Hits from the primary screen were tested in this orthogonal secondary assay. NIH Molecular Libraries Probe Production Network [MLPCN] NIH Chemical Genomics Center [NCGC] MLPCN Grant: R03 DA031086 PI Name: Dr. R. Eric Davis
The IkB-Photinus/Renilla reporter assay differs from the primary assay in that the reporters are constitutively expressed, and based on luciferases that are different from the click beetle luciferases and each other. These differences should help to eliminate artifactual sources of activity specific to the primary assay. This assay uses the Dual-Glo substrate from Promega; extensively validated in a 96-well format, it could be converted to a smaller-well format. All lines needed for the IkB-Photinus/Renilla assay have already been prepared and extensively validated
Potency is the fitted concentration of half-maximal effect.

Structure (SMILES)	Potency
CC(C)N1C(=O)/C(=C/c2nc3ccccc3c(=O)n2-c2ccccc2)c2ccccc21	13.5 µM (active)
COc1ccc([C@H]2CC(=O)C=C(c3ccc(OC)cc3OC)C2)cc1	inactive
COc1ccc(Nc2cc3n(c(=O)n2)CCc2cc(OC)c(OC)cc2-3)c(C)c1	inactive
CC(=O)c1cc(C#N)c(SCCC(C)C)nc1C	inactive
CCCc1nnc(NC(=S)Nc2ccccc2)s1	inactive
Cc1ccc(NS(=O)(=O)c2ccc(-c3cnc(C4CC4)o3)cc2)c(C)c1	inactive
CC1CCc2c(sc(NC(=O)CSc3nc(N)cc(=O)[nH]3)c2C(N)=O)C1 (stereo not drawn)	inactive
Cc1c(C(=O)Oc2cccc3cccnc23)oc2ccccc12	inactive
Cc1ccc(C(=O)O)cc1NC(=S)NC(=O)C(c1ccccc1)c1ccccc1	inactive
CC[C@@H](C)[C@H](NC(=O)CCc1c(C)c2cc3c4c(oc3c(C)c2oc1=O)CCCC4)C(=O)O	inactive
O=C1NC(=Nc2ccc(O)cc2)S/C1=C\C=C\c1ccco1	inactive
CCOc1ccc2c(c1)OC(c1ccc(OC)cc1)(C(F)(F)F)NC2=O (stereo not drawn)	inactive
CCOC(=O)C1=C(COC(=O)/C=C/c2ccc(O)c(OC)c2)NC(=O)NC1C (stereo not drawn)	inactive
CC(=O)OCC(=O)[C@@]1(O)CC[C@H]2[C@@H]3CCC4=CC(=O)C=C[C@]4(C)[C@H]3[C@@H](O)C[C@@]21C	inactive
O=C(/C=C/c1cccs1)c1cc(Br)ccc1OC(=O)N1CCOCC1	26.9 µM (active)
CCOC(=O)c1[nH]c(C)c(C(=O)OCC)c1C	inactive
CCCCn1c(SCC(=O)c2cc(OC)ccc2OC)nc2cc(S(N)(=O)=O)ccc21	inactive
O=C(Cc1ccc(-n2c(=O)c3ccccc3n(Cc3ccccc3F)c2=O)cc1)NCC1CCCO1 (stereo not drawn)	inactive
COc1ccc(-c2cnnn2-c2ccc(N)cc2)cc1OC	inactive
COc1ccc(C2CC(c3ccc(OC)c(OC)c3)=NN2C(=O)c2ccccc2)cc1 (stereo not drawn)	inactive
COc1cc(OC)c(OC)cc1/C=C/C(=O)c1ccc(NS(=O)(=O)c2ccc(C)cc2)cc1	inactive
CCN(c1ccccc1)S(=O)(=O)c1ccc(C(=O)NNC(=O)c2ccccc2F)cc1	inactive
CCOC(=O)CSC1=C(C#N)C(c2ccc(C)o2)CC(=O)N1 (stereo not drawn)	inactive
COc1ccccc1-c1nnc2sc(-c3ccc(N(C)C)cc3)nn12	inactive
CC(=O)N1CC(=O)N=C1SCC(=O)Nc1nc(C)c(-c2ccccc2)s1	inactive
Cc1ccc2c(c1)C(=O)C(=O)N2CC1COc2ccccc2O1 (stereo not drawn)	inactive

Structure (SMILES)	Potency
O=C(Oc1c(CN2CCOCC2)cc(Cl)c2cccnc12)c1ccc(F)cc1	inactive
COc1cccc(/C=N/NC(=S)Nc2cccc(S(=O)(=O)N(C)C)c2)c1	inactive
COc1ccc(/C=N/NC(=O)CCn2cnc(-c3ccccc3)c2-c2ccccc2)cc1OC	inactive
Cc1cccc(C(=O)N[C@H](C(=O)Nc2nc3ccccc3[nH]2)C(C)C)c1	inactive
O=C(COc1ccccc1-c1ccccc1)N/N=C/c1ccc2ccccc2c1	inactive
O=C(N1CCN(c2ccccn2)CC1)N1c2ccccc2Sc2ccccc21	inactive
C=CCN(C(=O)CSC1=NC(=O)CN1C(C)=O)c1nc(C)c(-c2ccccc2)s1	inactive
CCOC(=O)C1=C(O)/C(=C/c2ccc(OCC(=O)O)c(OCC)c2)SC1=Nc1ccccc1	inactive
COc1ccccc1CNS(=O)(=O)c1ccc(-c2cc(C)no2)cc1	inactive
O=C(CCl)Nc1cccc(S(=O)(=O)NC2=NCCCCC2)c1	19 µM (active)
CCC1=Nc2cc(C(=O)NCc3ccco3)ccc2Sc2ccc(C)cc21	inactive
CCOc1ccc(NC(=O)c2cc(OC)nc3ccccc23)cc1	inactive
O=Cc1ccccc1OCCOc1ccccc1C=O	12 µM (active)
COc1ccc(/C=C/C(=O)c2cc(F)ccc2OC(=O)c2ccccc2C)cc1OC	13.5 µM (active)
COc1ccc(C)cc1NC(=O)CNC(c1ccccc1)c1ccc(C)cc1 (stereo not drawn)	inactive
CNC(=S)N/N=C(\C)c1ccc2c(c1)OCCO2	inactive
Cc1ccc(/C=C/C(=O)c2nc3ccccc3[nH]2)cc1	16.9 µM (active)
COC(=O)c1cnc(Oc2ccc(NC(=O)NC(=O)c3c(OC)cccc3OC)cc2)cc1C(F)(F)F	inactive
COc1ccc(-c2sc3cc(OC)c(OC)cc3c2C#CC(C)(C)O)cc1	inactive
COc1ccccc1-c1cc(C(=O)Nc2cccnc2)no1	inactive
CCn1c2ccccc2c2cc(NC(=O)c3cc(OC)cc(OC)c3)ccc21	inactive
Cc1ccc(N2C(=O)c3cccc4c(N)ccc(c34)C2=O)c2cccnc12	inactive
CCOC(=O)c1c(C)c(C(=O)OCC)n(C)c1C	inactive
O=C(c1cc([N+](=O)[O-])ccc1N1CCOCC1)N1CCN(c2ccccc2)CC1	inactive
COc1cc(/C=C2\OC(=O)c3c(OC)cccc32)ccc1O	inactive
COC(=O)[C@@H]1[C@@H](C#N)C2(c3ccccc3-c3ccccc32)N(c2ccc(Cl)cc2)N1C#N	4.78 µM (active)

Structure (SMILES)	Potency
S=c1nc2ccccc2c2nc(-c3ccccc3Cl)[nH]n12	inactive
C=CCOc1ccc(/C=C2\SC(N)=NC2=O)cc1OC	inactive
O=S1(=O)C=C(Sc2nc3cc(Cl)ccc3o2)c2ccccc21	8.49 µM (active)
Cc1ccc(S(=O)(=O)n2cc(-c3ccccc3)c3ccccc32)cc1	inactive
COc1ccc(-c2c(C)c3ccc(O)cc3oc2=O)cc1OC	inactive
O=C(NN=C1CCCC1)c1n[nH]c2c1CCCC2	inactive
CCOc1ccc(S(=O)(=O)Nc2ccc3oc(C)c(C(=O)OCCOC)c3c2)cc1	inactive
COc1cc(/C=C2\N=C(c3ccccc3)NNC2=O)cc(OC)c1OC	inactive
COc1ccc(C(=O)/C=C/c2ccc(O)cc2)c2c1CC(O)C(C)(C)O2 (stereo not drawn)	23.9 µM (active)
O=C(N/N=C/c1ccc(Cl)cc1)c1n[nH]c2c1CCCC2	inactive
Cc1cc(C)cc(N2CC(O)=C(c3nc4ccccc4c(=O)[nH]3)C2=N)c1	inactive
C/C(=N\NC(=O)c1ccc(F)cc1)c1ccccn1	inactive
CCOc1nc(OCC)nc(N2CCC(C)CC2)n1	inactive
O=C(Oc1c(Cl)cc(Cl)c2cccnc12)c1ccco1	12 µM (active)
COC(=O)c1cc(C(=O)N2CCN(c3cccc(Cl)c3)CC2)cc([N+](=O)[O-])c1	inactive
OC(CNCc1ccc(-c2ccccc2)cc1)c1ccccc1 (stereo not drawn)	inactive
CCc1ccc(CNC(=O)Cc2ccc(NC(=O)C3=C(C)OCCS3)cc2)cc1	inactive
COc1cc(OC)cc(C(=O)Oc2c(CN3CCOCC3)cc(Cl)c3cccnc23)c1	inactive
COc1cc2c(cc1OC)-c1cc(NC3CCCCCC3)nc(=O)n1CC2	inactive
Cc1ccc(C)c(Cn2c(=O)n(-c3ccc(CC(=O)NCc4ccco4)cc3)c(=O)c3sccc32)c1	inactive
CC(=O)Nc1ccc(NS(=O)(=O)c2cc(-c3n[nH]c(=O)c4ccccc34)ccc2C)cc1	inactive
COc1ccc(/C=C/C(=O)c2cc(F)ccc2OC(=O)c2ccccc2OC)cc1OC	6.75 µM (active)
CCOC(=O)C1=C(C)NC(C)=C(C(=O)OCC)C1C(=O)OCC(=O)NCc1ccccc1OC	inactive
CCCn1nc(Oc2nc(N(C)C)nc(N(C)C)n2)ccc1=O	inactive
COc1ccc(NC(=O)C(=O)c2cn(CC(=O)N3CCCC3)c3ccccc23)cc1	inactive
COc1cc(/C=N/N(C)c2ccccc2)ccc1O	inactive

Structure (SMILES)	Potency
CCC1=Nc2cc(C(=O)NCCCOC(C)C)ccc2Sc2ccc(C)cc21	inactive
COc1cc(OC)c2c(-c3cccc(-c4ccc(NC(C)=O)cc4)c3)cc(=O)oc2c1	inactive
S=c1nn[nH]n1C12CC3CC(CC(C3)C1)C2	inactive
O=C(Nc1ncc(Cc2ccc(SC(F)F)cc2)s1)c1ccc(OC(F)F)cc1	inactive
Cc1ccc(C(=O)Sc2cccccc2=O)cc1	6.75 µM (active)
N#CC1=C(N)Oc2cc(N)ccc2C1c1cccc(Br)c1 (stereo not drawn)	inactive
CCOc1ccc(OCc2ccc(C(=O)N/N=C(\C)c3ccccn3)cc2)cc1	inactive
CNCc1ccccc1Sc1ccc(O)c(O)c1	10.7 µM (active)
CCOc1ccc(S(=O)(=O)NCc2ccccn2)cc1NC(=O)c1ccccc1F	inactive
Cc1c(C(=O)N/N=C/c2ccc(Cl)cc2)[nH]c2ccc(Cl)cc12	inactive
O=C(Oc1ccc(Cl)c2cccnc12)C12CC3CC(CC(C3)C1)C2	inactive
CC1CCCN(c2ccc([N+](=O)[O-])cc2C(=O)c2ccccc2)C1 (stereo not drawn)	inactive
O=C(Cc1ccc(-c2ccccc2)cc1)NCc1ccccc1	inactive
CCOc1ccc(C2=Nn3c(nnc3-c3ccccc3OC)SC2)cc1	inactive
COc1ccc(/C=N/NC(=O)CCn2cnc(-c3ccccc3)c2-c2ccccc2)cc1	26.9 µM (active)
CC(=O)Nc1cc(N=Cc2ccc(O)cc2O)c(Cl)cc1Cl	12 µM (active)
CCN(c1cccc(C)c1)S(=O)(=O)c1ccc(-c2cc(C)no2)s1	inactive
COc1ccc(CNc2nc(NCc3ccc(OC)cc3)c3ncn(C4CCCC4)c3n2)cc1	inactive
COc1ccc(/C=C/C(=O)c2cc(F)ccc2OC(=O)c2ccc(OC)c(OC)c2)cc1OC	7.57 µM (active)
CCCc1noc2c1C(c1ccoc1)C(C#N)=C(N)N2 (stereo not drawn)	23.9 µM (active)
COc1ccc(NC(=O)Cn2nnc(-c3ccccc3NS(=O)(=O)c3ccc(OC)cc3)n2)cc1	inactive
COC(=O)c1ccc(C)c(NS(=O)(=O)c2ccc(OC)cc2)c1	inactive
CC(C)(C)c1ccc(C(=O)CCC(=O)NCc2ccccc2)cc1	inactive
CCN(CC)c1ccc(NC(=O)CN2CCN(CC(=O)Nc3ccccc3F)CC2)cc1	inactive
CCc1nc2ccccc2c(C(=O)OCc2nc3ccccc3c(=O)[nH]2)c1C	inactive
